What all share (assay): PBM binding z-score (relative to random genomic background probes); higher = stronger binding; sequences stand for … in GC…GCGATTGACAGCGTAGAATGAAGG
Assay [1] concerns FXR:RXRa (NR concentration 270 nM, RXRa partner concentration 90 nM). In a few lines: (§1)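 Antibodies against each partner of ligand-free nuclear receptor dimers (one per run) detected binding on custom Agilent 4×180K protein-binding microarrays after 1 h incubation. The double-stranded probes had 34-nt variable regions carrying direct-repeat seeds, single-nucleotide variants, half-site ablations and random human genomic background sequences. Binding z-scores, from regression-normalized fluorescence, use the random background probes as reference.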

Assay [2] has as its system LXRa homodimer (NR concentration 270 nM). In a few lines: as §1
Assay [3] relates to LXRb homodimer (NR concentration 270 nM). In a few lines:
as §1

Assay [4] concerns PPARg:RXRa 270nM:90nM, anti-RXR (NR concentration 270 nM, RXRa partner concentration 90 nM). In a few lines: as §1
The subject of assay [5] is PPARg:RXRa 30nM:10nM, anti-RXR (NR concentration 30 nM, RXRa partner concentration 10 nM). In a few lines:
as §1

In assay [6] the test system is PPARg:RXRa 90nM:30nM, anti-RXR (NR concentration 90 nM, RXRa partner concentration 30 nM). In a few lines:
as §1

Assay [7] concerns PPARg:RXRa DBDmut IVT, anti-RXR (DBD mutation: RXRa K156A/R161A, NR concentration 270 nM, RXRa partner concentration 90 nM). In a few lines: as §1
Assay [8] concerns PPARg:RXRa IVT, anti-PPARg (NR concentration 270 nM, RXRa partner concentration 90 nM). The method in brief: as §1
Assay [9] concerns PPARg DBDmut:RXRa IVT, anti-PPARg (DBD mutation: PPARg1 K132A/R137A, NR concentration 270 nM, RXRa partner concentration 90 nM). In a few lines: as §1
In assay [10] the test system is PPARg DBDmut IVT, anti-PPARg (DBD mutation: PPARg1 K132A/R137A, NR concentration 270 nM). In a few lines: as §1
The test system of assay [11] is PPARg homodimer (NR concentration 180 nM). In a few lines: as §1
Assay [12] has as its system PXR homodimer (NR concentration 270 nM). The method in brief:
as §1

Assay [13] deals with RARa homodimer (NR concentration 270 nM). The method in brief:
as §1

Assay [14] relates to RARb homodimer (NR concentration 270 nM). In a few lines: as §1
The subject of assay [15] is PPARg:RXRa (NR concentration 180 nM, RXRa partner concentration 90 nM). In a few lines:
as §1

The test system of assay [16] is RARa:RXR (NR concentration 270 nM, RXRa partner concentration 90 nM). In a few lines: as §1
In assay [17] the test system is RARb:RXRa (NR concentration 270 nM, RXRa partner concentration 90 nM). In a few lines:
as §1

Assay [18] deals with LXRa:RXRa (NR concentration 270 nM, RXRa partner concentration 90 nM). In a few lines: as §1
Assay [19] has as its system PPARa:RXRa (NR concentration 270 nM, RXRa partner concentration 90 nM). The method in brief: as §1
Assay [20] relates to PXR:RXRa (NR concentration 270 nM, RXRa partner concentration 90 nM). In a few lines: as §1

Consider TGTCAAAGTTCAAAGGTTACGTAAGTATCCACAC, for which the PBM binding z-score in assay [1] worked out at 7.49; in assay [2], 5.25; in assay [3] it was 2.03; in assay [4], 8.17; in [5], 5.91; in [6] it was 8.13. The PBM binding z-score stood at 0.119 in assay [7]; 5.16 in assay [8]; 1.58 in assay [9]; 1.43 in assay [10]; 3.27 in [11]; 4.04 in assay [12]. For the same sequence, the PBM binding z-score in assay [13] was 1.12; in assay [14], 4.75.

CCGAGTAGGTTACGAGGGGTCATTCAGTGCGAAT: the PBM binding z-score was 4.94 in assay [1]; 6.16 in assay [2]; 4.13 in assay [15]; 4.4 in assay [4]; 1.73 in assay [5]; 3.54 in [6]. For the same sequence, the PBM binding z-score in assay [7] is 4.41; in [8], 4.3; in [11], 4.32; in [12], 10.4; in assay [16], 6.71; in assay [13], 1.29. Further, the PBM binding z-score in assay [17] stood at 3.35; in assay [14], 3.68.

For the sequence CCTGCGAGGTCATGGTCAGCTAATCTACAGTATG, the PBM binding z-score in [18] came to 5.55; in assay [2], 1.41; in assay [3], 0.772; in assay [19], 5.87; in assay [15], 5.93; in [4] it was 5.94. The PBM binding z-score came to 2.34 in assay [5]; 4.57 in assay [6]; 3.79 in [7]; 4.21 in [8]; 2.09 in [9]; 1.64 in assay [10]. Moreover, the PBM binding z-score in [11] amounted to 4.94; in assay [20] it was 5.39; in [12] it was 1.06; in [16], 5.88; in assay [13], 1.08; in assay [17], 5.01. Besides, the PBM binding z-score in assay [14] worked out at 4.02.

For CGAACTAGGTCAAGGACAGTAAATCTCCGCACGC, the PBM binding z-score in assay [18] was 2.4; in assay [2], 0.115; in [3], -0.249; in [19], 4.71; in assay [15], 7.56; in assay [4] it was 6.25. The PBM binding z-score amounted to 3.88 in assay [5]; 6.02 in assay [6]; 7.9 in assay [7]; 7.98 in [8]; 5.28 in assay [9]; 4.25 in assay [10]. The PBM binding z-score in [11] amounted to 3.13; in [20], 1.1; in [12] it was 0.317; in assay [16], 2.19; in assay [13] it was 0.685; in assay [17], 3.67. For the same sequence, in assay [14], the PBM binding z-score was 2.91.

With TAGCCTAGGTCACATCGGGCCAGTATACGCTATA, the PBM binding z-score in assay [18] is 3.44; in assay [2], 0.038; in assay [3] it was 0.0362; in assay [19] it was 3.16; in [15], 2.64; in [4] it was 2.61. Moreover, the PBM binding z-score in [5] is 0.683; in [6] it was 1.59; in assay [7], 2.1; in assay [8], 3.51; in assay [9], 0.246; in [10] it was -0.263. In addition, the PBM binding z-score in [11] is 0.979; in assay [20] it was 2.26; in assay [12] it was -0.395; in [16], 2.25; in assay [13], -0.254; in assay [17], 3.84. This sequence also had a PBM binding z-score in [14] of 2.63.

On to CGAACTAGGTCATTGACAGGACAGTGGATAGTAA, for which the PBM binding z-score in [18] worked out at 2.74; in assay [2], 0.471; in assay [3], 0.232; in [19] it was 4.75; in [15], 7.3; in assay [4] it was 6.07. In addition, the PBM binding z-score in assay [5] was 3.68; in [6], 5.3; in [7] it was 8.44; in assay [8], 7.98; in assay [9], 2.72; in assay [10] it was 1.77. For the same sequence, the PBM binding z-score in assay [11] is 1.39; in assay [20], 1.52; in assay [12] it was 0.501; in assay [16] it was 2.02; in assay [13] it was -0.303; in assay [17], 3.53. In assay [14], this sequence came in with a PBM binding z-score of 2.83.

Regarding CCTTACGGGTCCCTCCAGGTTATAGCATCGGAGT, the PBM binding z-score is -0.148 in [18]; -0.112 in assay [2]; -0.475 in assay [3]; -0.0853 in assay [19]; -0.172 in assay [15]; -0.6 in assay [4]. The PBM binding z-score in [5] was -0.679; in assay [6], -0.697; in assay [7], -1.14; in [8] it was -0.601; in [9], -1.12; in assay [10], -1.29. The PBM binding z-score is 0.547 in [11]; 0.139 in assay [20]; -0.00641 in assay [12]; 0.181 in [16]; -0.487 in assay [13]; 0.0941 in [17]. The same sequence gave a PBM binding z-score in assay [14] of 0.0845.

Turning to CGTCCAAGGTCAATGCTAGATCAGTGAAAGCATT, the PBM binding z-score stood at 6.47 in [1]; 0.407 in assay [2]; 0.497 in assay [3]; 3.65 in [15]; 4.19 in [4]; 1.52 in assay [5]. Besides, the PBM binding z-score in assay [6] is 2.91; in assay [7], 3.16; in assay [8] it was 3.17; in assay [9] it was -0.125; in assay [10], 0.742; in [11], 2.99. Besides, the PBM binding z-score in assay [20] is 3.36; in assay [12], 0.745; in assay [16] it was 3.86; in [13] it was 1.18; in assay [17], 4.94; in assay [14], 3.73.

The values are drawn from the supplement of paper PMC6555819.
